# Rows were chosen to be rich in hits. Some 7% of all compounds tested hit in one or more screens of this group.
# PI5P4K alpha inh – qHTS for Inhibitors of phosphatidylinositol 5-phosphate 4-kinase (PI5P4K) | PI5P4Kalpha enzyme, ADP-Glo luminescence, 60 min; active compounds read low | 330,000 compounds, 1.2% hits | max response, % | Phosphatidylinositol 5-phosphate 4-kinase type-2 alpha (Homo sapiens), P48426; active means max response of -50% or lower; inconclusive means between -30% and -50%; inactive means -30% or higher; further: value at the top dose of about 77 µM
#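 Quantitative HTS of the MLSMR library against PI5P4Kalpha with substrate. ATP added last at 5 microM final; room temperature, 60 minutes. Remaining ATP depleted, ADP converted and read as luminescence.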
# HP1b binding inh – HTS for Inhibitors of HP1-beta Chromodomain Interactions with Methylated Histone Tails; Chromobox protein homolog 1 (Homo sapiens), P83916; 390,000 compounds, 0.56% hits; AlphaScreen HP1-beta / biotin-H3K9me3 peptide binding; Potency, µM (highest dose often 114 µM), actives largely listed as inhibitors; further: nearly all actives have a fitted effect of over 70% in size
#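 AlphaScreen: HP1-beta (50 nM) preformed 30 min with biotin-H3(1-18)K9me3 peptide (50 nM) in PBS pH 7.4, 0.01% Tween-20. Compound added for 30 min at RT, then streptavidin donor/nickel chelate acceptor beads (10 ug/mL) for 30 min.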
# PLK1 PBD block – qHTS for Inhibitors of PLK1-PDB (polo-like kinase 1 - polo-box domain): Primary Screen. Plk1 PBD binding of FITC phosphopeptide, fluorescence polarization. Potency, µM, actives largely listed as inhibitors. 360,000 compounds, 2.8% hits; further: series mostly up to about 57 µM; nearly all actives have a fitted effect of over 65% in size
# BAZ2B inh – qHTS Assay for Inhibitors of BAZ2B | Bromodomain adjacent to zinc finger domain protein 2B (Homo sapiens), Q9UIF8 | AlphaScreen BAZ2B-H3K14Ac peptide displacement | Potency, µM (top dose mostly 114 µM), hits mostly inhibitors | 360,000 compounds, 4.4% hits; further: nearly all actives have a fitted effect of over 60% in size
#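 Compounds, titrated to a top concentration of 110 uM, were incubated 30 min at room temperature with preformed BAZ2B/acetyl-K14 H3 peptide complex (50 nM each). Proximity signal was measured by AlphaScreen after 20 min with beads.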
# KAT2A inh – qHTS Assay for Inhibitors of GCN5L2. Histone acetyltransferase KAT2A (Homo sapiens), Q92830. GCN5L2 HAT assay, ThioGlo1 CoA-SH fluorescence. Potency, µM (doses to about 58.9 µM), hits mostly inhibitors. 390,000 compounds, 0.21% hits
#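 Free CoA generated was detected with ThioGlo1 (50uM) fluorescence at Ex340nm/Em540nm, read immediately and after 20 min at room temperature. Enzyme, 20 nM in HEPES pH 7.5 buffer, saw compounds 15 min before adding 75uM H3(1-25) peptide and 70uM acetyl-CoA.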
# JMJD2A Tudor inh – qHTS Assay for Inhibitors of JMJD2A-Tudor Domain; Potency, µM (titrated, usually from 114 µM), most hits filed as inhibitors; AID 504339, 2011; AlphaScreen JMJD2A-Tudor / H3K4me3 peptide binding; Lysine-specific demethylase 4A (Homo sapiens), O75164; 390,000 compounds, 4.4% hits; further: nearly all actives have a fitted effect of over 50% in size
# A number is an active result; . = inactive; ? = inconclusive; / = no result shown; [ ] = another dose, or the depositor's remark. Unless noted, the call rests on the fitted dose curve; in most records, active means well fitted curve in the direction sought with a large enough effect; inconclusive means small, poorly fitted or top-dose-only effect, or another doubt; inactive means no such curve, though single readings can be large; an effect the other way counts as inactive or inconclusive.
SMILES,PI5P4K alpha inh,HP1b binding inh,PLK1 PBD block,BAZ2B inh,KAT2A inh,JMJD2A Tudor inh
CC(C)C(=O)NC(Nc1cccc([N+](=O)[O-])c1)C(Cl)(Cl)Cl (stereo not drawn),.,.,.,.,.,.
Cc1cc(NC(=O)CSc2nnc(CNC(=O)c3ccc(F)cc3)o2)no1,.,.,.,.,.,.
CCN(c1ccccc1)S(=O)(=O)c1ccc(Cl)c(NC(=O)CSc2nnc(C)s2)c1,.,.,.,.,.,.
c1ccc(-c2cnc(-c3ccccn3)nn2)cc1,.,.,.,/,/,14.1µM
Cc1ccc(N/N=C(\C#N)C(N)=S)c(C)c1,.,?,18.9µM,?,?,44.7µM
CCOC1=C2CN(S(=O)(=O)c3ccc(C)cc3)[C@H](c3cccc4ccccc34)C[C@H]2C(C#N)(C#N)C(C#N)(C#N)C1,?,/,.,/,/,/
O=C(Cn1ccn(-c2cccc(Cl)c2)c(=O)c1=O)c1ccc(F)cc1,/,.,/,.,.,.
c1cc2c(cc1CN1CCN(C3CCCCCC3)CC1)OCO2,.,?,.,18µM,.,18µM
CC(=O)N1CCc2c(sc(NC(=O)C3COc4ccccc4O3)c2C(N)=O)C1 (stereo not drawn),.,.,18.9µM,.,.,.
COc1cc(OC)cc(-c2n[nH]c(=S)n2-c2cc(OC)ccc2OC)c1,/,.,.,.,.,7.9µM
COc1cc(F)cc(F)c1[S+](=O)([O-])N1CCN([S+](=O)([O-])c2ccc3c(c2)OCCO3)CC1,/,/,/,/,/,.
COc1ccc(CCNC(=O)CSc2ccsc2[N+](=O)[O-])c(OC)c1,-57,.,.,.,.,.
NC1=NC(=O)/C(=C\c2ccc(O)c([N+](=O)[O-])c2)S1,-79,.,.,.,.,.
OCCN1CC(O)C(O)C(O)C1CO (stereo not drawn),/,/,/,/,.,/
O=C(N/N=C/c1ccccc1O)c1ccncc1,.,.,.,35µM,.,50µM
COc1ccc(OC)c(CCNC(=O)CSc2ccsc2[N+](=O)[O-])c1,-55,.,.,?,.,45µM
Cc1c(/C(O)=C2\C(=O)C(=O)N(CCCN(C)C)C2c2ccco2)cnn1-c1ccccc1 (stereo not drawn),.,.,.,/,/,.
COc1ccc(NC(=O)N2CCN(S(=O)(=O)c3ccc4c(ccn4C)c3)CC2)c(OC)c1,/,.,/,.,.,.
Cc1ccc(C(=O)Nc2cccnc2)cc1S(=O)(=O)N1CCCCC1,.,?,17µM,.,.,.[11.4 µM]
O=C1c2ccccc2C(=O)c2c1ccc(O)c2O,-74,7.1µM,?,/,?,50µM
CC(=O)Oc1cccc2c1C(=O)C1CC=CC(OC(C)=O)C1C2=O (stereo not drawn),.,.,.,/,/,?

# Screens deposited in PubChem by National Center for Advancing Translational Sciences (NCATS).
